Reference: PubChem BioAssay AID1898 (National Center for Advancing Translational Sciences (NCATS), 2009)
The other results are listed elsewhere or left out. Results filed as inconclusive are left out. Active and inactive are the calls of the source. Calls come from the whole dose curve; as a rule, active = well fitted curve in the direction sought with a large enough effect; inconclusive = small, poorly fitted or top-dose-only effect, or another doubt; inactive = no such curve, though single readings can be large or run the other way.

Assay: Secondary assay for Activators of Human Pyruvate Kinase M2 isoform - Cell Titer Glo cytotoxicity assay; note: % of control where 0% means no effect
Settings: HeLa viability, CellTiter-Glo ATP luminescence, 24 h; series mostly up to 57.5 µM; activity change, negative = cytotoxicity: at the top concentration
Experimental: NIH Chemical Genomics Center [NCGC] Matthew G. Vander Heiden, M.D., Ph.D. [Harvard Medical School, 77 Avenue Louis Pasteur, Boston, MA 02115] MLPCN Grant: 1 R03 MH085679-01 NCGC Assay Overview: We have identified a series of activators of the M2 isoform of human pyruvate kinase. The assay described here examines the cytotoxicity of these compounds by measuring the total ATP content of Hela cells after 24 hrs of exposure to compound.
Assay Protocol: 500 Hela cells/ 4ul in media (DMEM with high glucose, 10% FBS, 1x Pen Strep, 1x NEAA) were dispensed into a white solid 1536-microwell plate with a Thermo Multidrop. The plates were incubated at 37 degrees Celsius for 24 hours. The cells were then treated with compounds using the Kalypsys pin tool, delivering 23 nl of test compounds and the control doxorubicin. The plates were then incubated for an additional 24 hours at 37 degrees C after which 4 ul of Promega Cell-Titer Glo was dispensed using the Thermo Multidrop. The plates were incubated at room temperature for 10 min before reading luminescence on the Perkin Elmer ViewLux with images collected with 2x binning and a 5 sec exposure time.

Row | SMILES | activity change, negative = cytotoxicity
1 | O=C(NCc1ccccn1)c1c(O)c2c([nH]c1=O)CCCC2 | 1.11% (inactive)
2 | Cc1ccc(Cn2ncc3c4sc(C)cc4n(C)c3c2=O)c(C)c1 | -8.1% (inactive)
3 | O=C(c1c(F)cccc1F)N1CCN(S(=O)(=O)c2ccc3c(c2)OCCO3)CC1 | -20.9% (inactive)
4 | O=S(=O)(NCCCCCCNS(=O)(=O)c1c(F)cccc1F)c1ccc2c(c1)OCCO2 | -2.79% (inactive)
5 | O=C(NCc1cccs1)C1CCN(S(=O)(=O)c2ccc3c(c2)OCCO3)CC1 | 7.05% (inactive)
6 | CC(=O)c1cc(C#N)c(SCC(=O)Nc2nccs2)nc1C | -6.98% (inactive)
7 | CSc1nc2ccc(S(=O)(=O)N3CCc4ccccc43)cc2s1 | -25.9% (inactive)
8 | Cn1c2cc(B(O)O)sc2c2cnn(Cc3ccccc3F)c(=O)c21 | 5.07% (inactive)
9 | O=S(=O)(NC1CCN(S(=O)(=O)c2ccc3c(c2)OCCO3)CC1)c1c(F)cccc1F | -10.7% (inactive)
10 | Cc1cc2c(s1)c1cnn(Cc3c(F)cccc3Cl)c(=O)c1n2C | 0.849% (inactive)
11 | CN(C)N=Nc1ccc2nc[nH]c2c1 | -5.89% (inactive)
12 | O=S(=O)(NCC1CN(S(=O)(=O)c2ccc3c(c2)OCCO3)C1)c1c(F)cccc1F | 7.45% (inactive)
